An excerpt weighted towards active compounds, which were near 12% of everything screened.
G9a block: G9a (human) methyltransferase inhibition | AID 504332 | G9a H3K9 monomethylation, AlphaScreen, 2 h | 350,000 tested, 8.8% active | Potency, µM (top dose mostly 102 µM), for inactives: at the top dose activity, negative = inhibition, hits mostly inhibitors; also: potency is read from the fitted curve at half-maximal effect; % is scaled to controls: 0 for no effect and ±100 for the full control effect; nearly all actives have a fitted effect of over 75% in size
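Step 1: enzyme (final 20 nM) with compound, 15 min RT. Step 2: substrate peptide 500 nM and SAM 20 uM, 2 h RT. Step 3: anti-H3K9me1 antibody and AlphaScreen beads, 10 min, then plate read.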
BAZ2B block: inhibitors of human BAZ2B bromodomain; AlphaScreen BAZ2B-H3K14Ac peptide displacement; AID 504333; 360,000 tested, 4.4% active; Potency, µM (doses to about 114 µM), for the others: at the highest dose activity change, negative = inhibition, hits mostly inhibitors; also: potency is read from the fitted curve at half-maximal effect; % is scaled to controls: 0 for no effect and ±100 for the full control effect; nearly all actives have a fitted effect of over 60% in size
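Protein-peptide AlphaScreen: BAZ2B 50 nM, b-H3K14Ac 50 nM, 1x PBS pH 7.4 + 0.01% Tween-20. Preincubation 30 min RT; cpd 30 min RT (top 110 uM); beads 20 min RT, light-protected.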
PI5P4Ka inh: blocks human PI5P4K alpha kinase activity; P48426; PI5P4Kalpha enzyme, ADP-Glo luminescence, 60 min; active compounds read low; max response, %; 330,000 tested, 1.2% active; active = max response of -50% or lower; inconclusive = between -30% and -50%; inactive = -30% or higher; also: value at the top dose of about 77 µM; % is scaled to controls: 0 for no effect and ±100 for the full control effect
Target sequence (P48426 whole entry, looked up): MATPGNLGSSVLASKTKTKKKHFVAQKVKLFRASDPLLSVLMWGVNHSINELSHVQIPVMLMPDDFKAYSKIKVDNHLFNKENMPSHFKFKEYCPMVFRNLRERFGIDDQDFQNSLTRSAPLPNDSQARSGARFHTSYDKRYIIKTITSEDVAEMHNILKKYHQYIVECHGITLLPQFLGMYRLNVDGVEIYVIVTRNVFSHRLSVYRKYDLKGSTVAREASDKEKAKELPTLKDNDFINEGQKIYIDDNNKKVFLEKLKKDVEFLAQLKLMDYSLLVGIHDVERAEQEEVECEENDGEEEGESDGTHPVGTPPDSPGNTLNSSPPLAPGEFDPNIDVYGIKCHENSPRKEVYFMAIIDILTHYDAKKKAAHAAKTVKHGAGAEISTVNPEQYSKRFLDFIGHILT
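Compounds were pin-transferred onto PI5P4Kalpha and substrate in HEPES pH 7.4 buffer with EGTA, CHAPS and 5% DMSO. ATP (5 microM final) started the reaction, which ran 60 minutes at room temperature before ADP-Glo detection.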
PLK1 PBD block: blocks phosphopeptide binding to human PLK1 polo-box domain. P53350. Plk1 PBD binding of FITC phosphopeptide, fluorescence polarization. Potency, µM, for the others: max response, negative = inhibition, most hits filed as inhibitors. 360,000 tested, 2.8% active. AID 720504; also: potency is read from the fitted curve at half-maximal effect; series mostly up to about 57 µM; % is scaled to controls: 0 for no effect and ±100 for the full control effect; nearly all actives have a fitted effect of over 65% in size
HP1b binding inh: blocks HP1-beta chromodomain binding to methylated histone tails; P83916; AlphaScreen HP1-beta / biotin-H3K9me3 peptide binding; Potency, µM (highest dose often 114 µM), for the others: at the highest dose activity change, negative = inhibition, most hits filed as inhibitors; 390,000 tested, 0.56% active; AID 540317; also: potency is read from the fitted curve at half-maximal effect; nearly all actives have a fitted effect of over 70% in size
Target sequence (P83916 whole entry, looked up): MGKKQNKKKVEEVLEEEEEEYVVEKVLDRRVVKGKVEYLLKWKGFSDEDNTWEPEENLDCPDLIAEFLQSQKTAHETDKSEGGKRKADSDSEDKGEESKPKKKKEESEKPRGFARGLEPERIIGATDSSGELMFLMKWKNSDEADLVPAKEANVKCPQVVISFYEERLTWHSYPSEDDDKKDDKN
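Compound inhibition of the preformed complex between 50 nM HP1-beta and 50 nM biotinylated H3K9me3 peptide was read by AlphaScreen. Buffer was PBS pH 7.4 with 0.01% Tween-20. Incubations ran 30 min at room temperature, with 10 ug/mL donor/acceptor beads.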
JMJD2A Tudor inh: inhibitors of human JMJD2A Tudor domain | O75164 | AlphaScreen JMJD2A-Tudor / H3K4me3 peptide binding | Potency, µM (top dose mostly 114 µM), without a hit: top-dose activity change, negative = inhibition, actives largely listed as inhibitors | 390,000 tested, 4.4% active; also: potency is read from the fitted curve at half-maximal effect; % is scaled to controls: 0 for no effect and ±100 for the full control effect; nearly all actives have a fitted effect of over 50% in size
The depositor's hits bear a star; ? = inconclusive; / = no result given; [ ] = remark or other dose. Unless noted, calls follow the shape of the dose curve; as a rule, active = well fitted curve in the direction sought with a large enough effect; inconclusive = small, poorly fitted or top-dose-only effect, or another doubt; inactive = no such curve, though single readings can be large; an effect the other way counts as inactive or inconclusive.

SMILES | G9a block | BAZ2B block | PI5P4Ka inh | PLK1 PBD block | HP1b binding inh | JMJD2A Tudor inh
CN(Cc1ccccc1)c1nc(-c2ccc([N+](=O)[O-])cc2)nc2ccccc12 | -46% | ? | 12 | -2% | -14% | ?
CC(C)(C)OC(=O)N/N=C\c1ccc(OC(=O)c2ccco2)cc1 | -40% | 18% | -30 | 24µM* | -12% | 32µM*
COc1cccc(C(=O)Nc2cc3c(cc2N2CCOCC2)n(C)c(=O)n3C)c1 | 20µM* | ? | 4 | ? | 80% | -7%
O=C(O)c1ccccc1O | 19%[59 µM] | 10% | -1 | 3% | 37% | -4%
O=C1CCC(C(=O)Nc2cc(C(F)(F)F)ccc2-n2cncn2)=NN1 | / | -1% | 1 | -19% | 30% | -4%
COC(=O)C1=CN(c2cccc(C)c2)C=C(C(=O)OC)C1c1cc(OC)c(O)c([N+](=O)[O-])c1 | 13µM* | 28µM* | 3 | ? | ? | 45µM*
COc1ccc(CNC(=O)c2ccc3c(c2)CCN3S(=O)(=O)c2ccc(C)cc2)cc1 | 7%[59 µM] | -18% | / | / | 35% | -7%
CCCc1nc(C)cc(N2CCN(c3ccccc3)CC2)n1 | 50µM* | -33% | 2 | -12% | 47% | -20%
Cc1cccc(Nc2ccc([N+](=O)[O-])cn2)c1 | / | -32% | 2 | 1% | 45% | -10%
CCCCOc1cccc(C(=O)NC(=S)Nc2cccnc2)c1 | ? | -37% | -3 | -11% | -12% | -23%
O=C(Nc1ccc(F)c(Cl)c1)Nc1ccc(Cl)cn1 | / | -7% | -10 | 15µM* | 17% | ?
CN1CCN(CCC(=O)N2c3ccccc3Sc3ccc(Cl)cc32)CC1 | ? | 79µM* | 0 | -8% | -4% | ?
Cc1ccc(S(=O)(=O)N(C)C)cc1NC(=O)COC(=O)Cc1ccc(Br)cc1 | -1% | / | -22 | 19µM* | -21% | ?
Cc1ccc(CNC(=O)c2ccc3c(c2)c(C)c(C)n3Cc2ccc(Cl)cc2)o1 | ? | -26% | / | / | 29% | ?
Cc1ccc(CNc2oc(COc3ccccc3Cl)nc2C#N)cc1 | ? | -38% | 16 | -3% | 2% | -33%
Cc1cc(NC(=O)C2CC(=O)N(c3ccc(F)cc3)C2)no1 (stereo not drawn) | 22%[59 µM] | 7% | 1 | -1% | 35% | -5%
COc1ccc(CN(C(=O)CN2C(=O)c3ccccc3S2(=O)=O)C(C(=O)NCC2CCCO2)c2ccco2)cc1 (stereo not drawn) | -5%[59 µM] | 2% | -3 | 1% | 13% | -8%
COc1cc(C(=O)OCC(=O)NCc2ccc(F)cc2)ccc1OCC(C)C | ? | -5% | 1 | 2% | 22% | -6%
Cc1cc(/C=C(/C#N)c2nc3ccccc3[nH]2)c(C)n1-c1cccc([N+](=O)[O-])c1 | 11µM* | ? | -9 | -14% | -19% | 89µM*
O=C(CCN1CCN(C(=O)c2ccccc2)CC1)c1ccc(Br)cc1 | 32µM* | -5% | 1 | ? | 32% | -15%
Cc1ccc2nc(SC(C)C(=O)N3CCCCC3)[nH]c2c1 (stereo not drawn) | -24% | -15% | 2 | -1% | 50% | -11%
C=CCc1ccc(OCCCCNC(C)CC)c(OC)c1 (stereo not drawn) | 14µM* | -32% | 7 | -8% | -19% | 14µM*
COc1ccccc1C(=O)N/C(=C/c1ccc(Br)cc1)C(=O)N1CCCC1 | 14% | -15% | -25 | 27µM* | -19% | 50µM*
O=S(=O)(c1ccccc1)c1nc(-c2cccs2)oc1N1CCCCC1 | ? | 35µM* | / | / | -23% | -17%
CC(=O)c1cccc(S(=O)(=O)NC2CC2)c1 | 45µM* | -23% | -9 | 27µM* | 28% | -8%
SMILES | G9a block | BAZ2B block | PI5P4Ka inh | PLK1 PBD block | HP1b binding inh | JMJD2A Tudor inh
COc1ccc(C2C(C(=O)OCC(=O)N3CCCCC3)CCC(=O)N2c2ccc(OC)cc2)cc1 (stereo not drawn) | 45µM* | -11% | / | -5% | 18% | 2%
O=C(COC(=O)c1cnccn1)Nc1ncc(C(F)(F)F)cc1Cl | / | / | -25 | -29% | -6% | -27%
CSCc1nnc(NC(=O)c2ccc(S(=O)(=O)N(C)C)cc2)o1 | 1% | -2% | -6 | 13µM* | 14% | 20µM*
COc1ccccc1N1CCN(C(c2ccc(N(C)C)cc2)c2nnnn2CCc2ccccc2)CC1 (stereo not drawn) | 2µM* | 25µM* | 10 | 7% | -49% | ?
Cc1cccc(CSc2cn(CC(=O)N3CCCCC3)c3ccccc23)c1 | -7%[59 µM] | -15% | / | / | 74% | -9%
O=C1c2ccccc2C(=O)N1c1cc(=O)c2ccccc2[nH]1 | / | / | / | / | / | -26%
CCOC(=O)Cc1cc(=O)n2[nH]c(C)c(-c3ccccc3)c2n1 | -3% | 6% | 1 | -16% | 27% | -24%
CCN(CC)S(=O)(=O)c1cccc(NC(=O)CN(C)Cc2cccc(OC)c2)c1 | -115%[12.7 µM] | 50µM* | 8 | -7% | 22µM* | 1.6µM*
CN(C)C1C(=O)C(C(N)=O)=C(O)[C@@]2(O)C(=O)C3=C(O)c4c(O)ccc(Cl)c4[C@@H](O)C3C[C@@H]12 (stereo partly drawn) | 35µM* | / | / | / | / | /
O=C1CCC(=O)N1c1ccc(-c2nc3sc4c(c3c(=O)o2)CCC4)cc1 | 11%[12.7 µM] | 0% | 1 | -22% | 15% | -25%
CC(=O)Nc1ccc(S(=O)(=O)N2CCN(Cc3cccs3)CC2)cc1 | 18µM* | 35µM* | 0 | 4% | 32µM* | -99%
Cc1ccc2scc(N3CCN(c4ccccc4)CC3)c(=O)c2c1 | ? | ? | / | / | -5%[57 µM] | 45µM*
Nc1c(C(=O)Nc2ccc(Cl)c(C(=O)O)c2)sc2nc3c(cc12)CCCC3 | 45µM* | -15% | -20 | -10% | 44% | -2%
COc1cccc(CNC(=O)CSC2=Nc3ccccc3C3=NC(C(C)C)C(=O)N23)c1 (stereo not drawn) | -3%[59 µM] | -2% | / | / | -2% | -24%
Fc1ccc(Nc2nnc(-c3ccncc3)s2)cc1Cl | / | / | 0 | -7% | / | /
CC1CCc2[nH]c3ccc(C(=O)N(C)CC(=O)Nc4ccccc4C(F)(F)F)cc3c2C1 (stereo not drawn) | 17%[2.33 µM] | 50µM* | 9 | -11% | -28% | 50µM*
COc1ccc(N=C2SC(C(N)=O)CC(=O)N2Cc2ccc3c(c2)OCO3)cc1 (stereo not drawn) | -4% | 79µM* | 2 | -15% | 9% | 79µM*
CCOc1ccc(-n2nnnc2SCC(=O)c2ccccc2)cc1 | -4% | 6% | -4 | -1% | 55% | 4%
Cc1cnn(C(=S)NCC2CCCO2)c1 (stereo not drawn) | 32µM* | -2% | 1 | -9% | 47% | 4.5µM*
CCOC(=O)c1sc2ccccc2c1S(=O)(=O)NCc1ccc(F)cc1 | -7%[59 µM] | 9% | / | / | 2% | -8%
